Shown are actives, neighbours in structure and some others; about 2.9% of the full set was active somewhere.
sPLA2-III inh – Inhibits HGIII-sPLA2 liposome hydrolysis, primary screen; QFRET BODIPY PC-A2 liposome hydrolysis, fluorescence; inhibition, % at 12.2 µM; actives 0.56% (n = 370,000); AID 743126;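 active means inhibition above mean plus 3 SD of compounds lying within the high and low control bounds, cut at about 19% in these data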
DAGLB inh – blocks human DAGLB lipase activity. HEK293T DAGLB membrane lysate, EnzChek fluorogenic substrate. actives 0.059% (n = 340,000). inhibition, % at 5.17 µM. AID 504411. Q8NCG7; in the data active means inhibition above about 34%
Myeloid diff MLP – promotes myeloid progenitor differentiation; actives 1% (n = 360,000); ER-HoxA9 myeloid progenitors, lysozyme-GFP differentiation, flow cytometry; calls only at 10 µM; AID 624256;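 active means normalized GFP-positive differentiation at or above the plate's own cutoff, the solvent-only control mean plus 3 SD; inconclusive means no clear call, values can overlap the other calls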;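 further: cells exposed to compound for four days before flow analysis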
H9c2 protect – myocardial damage modulation in H9c2 cells; H9c2 cardiomyocytes, H2O2 injury protection, ATPLite, 2 h; protection from H2O2 cell death, % at 20 µM; actives 0.63% (n = 360,000);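 active means compounds giving at least 50% protection of heart cells from peroxide-induced death in the single-dose screen, raw or plate-pattern-corrected value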
ABHD5 PLIN5 PPI – ABHD5-PLIN5 protein interaction inhibition; inhibition, % at 4 µM; Split G. princeps luciferase complementation, luminescence, 4 h; actives 0.78% (n = 360,000); Q00G26+Q8WTS1; AID 602281;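 active means inhibition above the mean inhibition across every tested compound plus 3 SD, cut at about 22% in these data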
Rtt109 HAT inh – inhibitors of Candida albicans Rtt109/Vps75 histone acetyltransferase. Q5AAJ8. actives 0.16% (n = 330,000). AID 540336. purified Rtt109/Vps75, ThioGlo CoA-SH fluorescence, 4 h. inhibition, % at 34.9 µM;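 active means inhibition of at least 50% in every replicate; inconclusive means best replicate reaches 50% inhibition but some replicates fall short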
ABHD5 PLIN5 conf – ABHD5-PLIN5 interaction inhibition, confirmed; shares compounds with ABHD5 PLIN5 PPI; biochemical ABHD5-PLIN5 interaction, luminescence; inhibition, % at 4 µM; actives 67% (n = 2,200); AID 651612; in the data active means inhibition above about 23%
HNF4 counter – active in HNF4 split-luciferase counter-screen for ABHD5-PLIN5 inhibitors. actives 77% (n = 2,200). HNF4 dimerization, luminescence, biochemical. shares compounds with ABHD5 PLIN5 PPI. inhibition, % at 4 µM;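 active means mean inhibition across replicate wells exceeding the computed hit threshold, cut at about 13% in these data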;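 further: light from luciferase halves that rejoin when HNF4 fusion proteins dimerize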
Target sequence (P41235 whole entry, looked up, the tested form may be a part): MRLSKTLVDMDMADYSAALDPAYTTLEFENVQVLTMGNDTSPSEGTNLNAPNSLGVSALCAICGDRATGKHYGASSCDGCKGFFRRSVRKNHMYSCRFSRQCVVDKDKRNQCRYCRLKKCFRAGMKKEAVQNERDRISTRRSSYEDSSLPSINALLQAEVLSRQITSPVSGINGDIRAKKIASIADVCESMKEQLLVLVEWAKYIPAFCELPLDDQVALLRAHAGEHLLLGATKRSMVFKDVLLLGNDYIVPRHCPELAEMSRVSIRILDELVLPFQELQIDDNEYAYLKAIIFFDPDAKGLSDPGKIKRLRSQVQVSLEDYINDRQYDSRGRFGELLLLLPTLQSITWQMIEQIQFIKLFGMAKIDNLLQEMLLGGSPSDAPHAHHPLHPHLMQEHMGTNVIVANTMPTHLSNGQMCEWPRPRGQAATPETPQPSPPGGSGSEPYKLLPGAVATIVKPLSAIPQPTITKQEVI
Large screens that a line does not name were inactive (follow-up assays come after a bar, where shown).

COc1ccccc1N1CCN(S(=O)(=O)CCNC(=O)CC2CCCC2)CC1	none (no result: Rtt109 HAT inh)
O=C(NN=C1CCCC1)c1ccc(Br)cc1	none
COc1ccccc1OCc1nnc(SCC(=O)NCc2ccco2)n1Cc1ccco1	ABHD5 PLIN5 PPI 31 | ABHD5 PLIN5 conf 48 | HNF4 counter 34
O=C(Nc1cccc(-c2cccc(Cl)c2)c1)C1CCN(Cc2ccc(CO)o2)CC1	ABHD5 PLIN5 PPI 27.0 | ABHD5 PLIN5 conf inactive | HNF4 counter inactive
FC(F)(F)c1ccccc1Cc1c(-c2ccco2)nc2ccc(Cl)cn12	ABHD5 PLIN5 PPI 34.1 (no result: DAGLB inh, Rtt109 HAT inh) | ABHD5 PLIN5 conf 45.9 | HNF4 counter 63.0
COC(=O)c1ccc(N=Cc2c(-c3ccccc3)[nH][nH]c2=O)cc1	none (no result: Rtt109 HAT inh)
NC(=O)c1cc2ccccc2o/c1=N/NC(=O)c1cccc(Cl)c1	none
O=C1/C(=C/c2cccnc2)CC/C1=C\c1cccnc1	ABHD5 PLIN5 PPI 41.7 | ABHD5 PLIN5 conf 71.9 | HNF4 counter 50.4
CCOC(=O)c1c(NC(=O)CN2CCN(S(=O)(=O)c3cc(Cl)ccc3Cl)CC2)sc(C(=O)N(C)C)c1C	none
O=C(/C=C/c1ccc(Cl)cc1)c1cccnc1	ABHD5 PLIN5 PPI 79.6 | ABHD5 PLIN5 conf 96.0 | HNF4 counter 100.4
CCSc1nnc(NC(=O)c2nc(S(=O)(=O)Cc3ccc(F)cc3)ncc2Cl)s1	ABHD5 PLIN5 PPI 24.2 | ABHD5 PLIN5 conf 79.9 | HNF4 counter 48.8
CCCOc1ccc(/C=N/NC(=O)c2c(-c3ccccc3)noc2C)cc1OC	none
Cn1c(=O)[nH]c(=O)c2c1nc(SCC(O)CO)n2Cc1ccccc1Cl (stereo unspecified)	ABHD5 PLIN5 PPI 38.7 (no result: Rtt109 HAT inh) | ABHD5 PLIN5 conf inactive | HNF4 counter inactive
COc1ccccc1-n1cnc2sc(-c3ccccc3)cc2c1=O	none (no result: Myeloid diff MLP)
O=C1C(Cl)=C(NC(=O)c2ccccc2)C(=O)C(Cl)=C1NC(=O)c1ccccc1	ABHD5 PLIN5 PPI 71.3 | ABHD5 PLIN5 conf 103.5 | HNF4 counter 110.2
Cc1oc(-c2ccc(Cl)cc2)cc1-c1nn2c(-c3ccoc3C)nnc2s1	ABHD5 PLIN5 PPI 24.4 | ABHD5 PLIN5 conf inactive | HNF4 counter 17.3
COC(=O)[C@@]12CCCCN1[C@H](c1ccc(-c3cc(C(C)=O)cs3)c(OC)c1)[C@H]1C(=O)N(C)C(=O)[C@H]12	none
CCOc1cccc2cc(-c3nnc(NCc4ccco4)s3)c(=O)oc12	ABHD5 PLIN5 PPI 48.2 | ABHD5 PLIN5 conf 28.7 | HNF4 counter 35.0
CCN(CC)CCCN=C1N[C@@H](c2ccccc2)C(C(=O)OC)=C(C)N1CC	none
CC(=O)C1=C(O)C(=O)OC1c1ccc(Cl)cc1 (stereo unspecified)	none
O=C(NC1CCCCC1)C(C1CC1)n1c(=O)c(-c2ccco2)nc2ccccc21 (stereo unspecified)	ABHD5 PLIN5 PPI 65.5 (no result: DAGLB inh, H9c2 protect, Rtt109 HAT inh) | ABHD5 PLIN5 conf 71.0 | HNF4 counter 34.1
CC1CCN(C(=O)c2ccc(S(=O)(=O)NCc3ccco3)cc2)CC1	ABHD5 PLIN5 PPI 24 (no result: Myeloid diff MLP) | ABHD5 PLIN5 conf inactive | HNF4 counter inactive
O=C(CC(Nc1cccc(Cl)c1Cl)C(=O)O)c1ccccc1 (stereo unspecified)	ABHD5 PLIN5 PPI 85.5 | ABHD5 PLIN5 conf inactive | HNF4 counter 73.1
COc1ccc2nc3c(cc2c1)c(NC(=O)CC(C)C)nn3CC(C)C	none
Cn1cc(C(=O)N/N=C/C(Br)=C/c2ccccc2)ccc1=O	Myeloid diff MLP inconclusive, ABHD5 PLIN5 PPI 27 | ABHD5 PLIN5 conf inactive | HNF4 counter 75
C=CCOC(=O)C(=O)/C=C/c1ccc2c(c1)Cc1ccccc1-2	ABHD5 PLIN5 PPI 35.3 | ABHD5 PLIN5 conf 77.3 | HNF4 counter 71.3
O=C(N/N=C/c1cn(-c2ccccc2)nc1-c1cc2ccccc2o1)c1cccnc1	none

Screening results deposited in PubChem BioAssay by several laboratories.
